Measurements as given in PubChem BioAssay AID743279 (National Center for Advancing Translational Sciences (NCATS), 2014).
The whole screen tested about 360,000 compounds, of which about 17,000 (4.7%) were called active. About 5% were inconclusive and are not listed. Cut-off read from the data, not from the text of the source: active = activity change below about -50%; inconclusive = mostly about -30% to -49%; inactive = weaker than that. The sample as a whole holds a higher share of actives than the screen did.

Assay: qHTS for Inhibitors of Inflammasome Signaling: IL-1-beta AlphaLISA Primary Screen
Details: THP-1 LPS/ATP IL-1B secretion, 16 h; at 57.5 µM, hits give low values
Outline: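 THP-1 cells pretreated 1 hr with compounds (up to 57.5 uM final), then stimulated with LPS (250 ng/mL final) plus ATP (1.25 mM final); secreted IL-1B measured by AlphaLISA after 16 hr, decreased signal indicating inhibition.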
% is set by controls: 0 for no effect and ±100 for the full control effect.

Activity change, inactive:
CCOC(=O)/C(=N\Nc1cc(Cl)ccc1Cl)N1CCN(C)CC1 19%
Cc1ccc(-c2ccc(CN3C(C(C)C)C(=O)N(Cc4cn(CCC5OCCO5)nn4)CCS3(=O)=O)cc2)cc1 (stereo not given) 14.8%
CC(=O)N1CCc2cc(Br)cc(S(=O)(=O)CCC(=O)Nc3c(C)n(C)n(-c4ccccc4)c3=O)c21 4.54%
COc1cc2c(cc1OC)C(c1cccc([N+](=O)[O-])c1)=NCC2 -7.18%
O=C(NCc1ccccc1)C1=C[C@@H](C2CCCCC2)C[C@@H](OCc2ccc(CO)cc2)O1 -17.5%
CCOC(=O)C1=CCC2C(=O)N(Cc3ccccc3)C(=O)C12 (stereo not given) 3.12%
CC1(C)C(=O)Nc2ccccc2N1C(=O)COC(=O)Cn1cnc2ccccc2c1=O 7.25%
COc1ccc(C(=O)COC(=O)c2ccc3ccccc3n2)cc1 3.46%
CCOC(=O)N(Cc1ccccc1)C1CC1 8.58%
Cc1nn(CCOc2ccccc2)c(=O)n1-c1ccccc1F -5.73%
Cc1cccc(NC(=S)Nc2ccc3cn[nH]c3c2)c1 -16.5%
NC(CSC12CC3CC(CC(C3)C1)C2)C(=O)O (stereo not given) 23.7%
Cc1ccsc1C(=O)OCC(=O)c1cc(C)n(CC2CCCO2)c1C (stereo not given) 33.5%
Nc1ncnc2c1ncn2[C@@H]1O[C@H](C(=O)NCC(F)(F)F)[C@@H](O)[C@H]1O -18.1%
CN1CCN(c2ccc(NC(=O)c3cc(Cl)c4c(c3)OCCO4)cc2)CC1 -19%
CC(=NC1CCN(Cc2ccccc2)CC1)c1c(O)[nH]c(=O)[nH]c1=O 4.26%
Cc1cc2nc(-c3ccc(Cl)cc3)c(Cc3cccc(F)c3)n2c(C)c1Br 0%
Cc1cccc(NC(=O)COC(=O)CCc2ccccc2)c1C 5.72%
CC(C)(CCl)C(=O)Nc1ccc(Sc2ccc(F)cc2)cc1 -12.9%
O=C(Cc1ccc(Cl)cc1)NC1CCS(=O)(=O)C1 (stereo not given) -6.66%
C=CCOc1ccc(/C=N/NC(=O)C(C)Sc2ccccn2)cc1OCC (stereo not given) -1.69%
COC(=O)[C@@]12C[C@@H](CC(=O)N3CCCCC3)C(=O)N(Cc3ccc4c(c3)OCO4)C1=CCC(C)(C)C2 -13.6%
O=C(Nc1cccc(Br)c1)c1ccc2snnc2c1 -14.1%
C#CCOCCOCCOCCNc1nc(N2CCN(C(=O)[C@H](C(C)C)n3cc(CCO)nn3)CC2)nc(N2CCN(C(=O)[C@H]([C@@H](C)CC)n3cc(CCCN=C(N)N)nn3)CC2)n1 -5.99%
CC(=O)Nc1c(-c2ccc(C)cc2)nc2ccc(Cl)cn12 13.6%
CCOC(=O)C1=C(C)c2ccccc2OC1(C)C(=O)OCC (stereo not given) 41.5%
Cc1ccccc1NC(=O)Cc1nc(COC(=O)CNC(=O)c2ccc(Cl)cc2Cl)cs1 11%
CCN1CCC(O)(/C=C/c2ccc(C)cc2)C(C(=O)/C=C/c2ccc(C)cc2)C1 (stereo not given) -1.25%
CC(C(=O)NC1CCS(=O)(=O)C1)N1C(=O)/C(=C/c2ccc(Cl)cc2)SC1=S (stereo not given) -3.39%
CC1=C(C(=O)N2CCOCC2)CC(CC(=O)NCc2ccco2)C(=O)N1Cc1ccc(F)cc1 (stereo not given) 17.5%
CCOc1nc(NCCN2CCOCC2)nc(Nc2ccc(C)cc2)n1 -27.7%
COC(=O)C1=CO[C@@H](O[C@@H]2O[C@H](CO)[C@@H](O)[C@H](O)[C@H]2O)C2C1C[C@H](O)[C@@H]2C (stereo not given in full) 15.4%
CCOC(=O)C1C(=O)NC(N2CCN(c3ccccc3)CC2)=NC1c1ccco1 (stereo not given) -8.04%
Cn1ccc(=Nc2ccc(NC(=O)c3ccc(N=c4ccn(C)c5ccc([N+](=O)[O-])cc45)cc3)cc2)cc1 -20.4%
CO[C@@H]1CN(C)C(=O)c2cc(NC(=O)Nc3cc(F)ccc3F)ccc2OC[C@H](C)N(C(=O)c2ccccn2)C[C@@H]1C 11%
COC[C@@H]1NS(=O)(=O)c2ccc(Br)cc2O[C@H]1c1ccccc1 2.65%
CCn1cc(CN2CCCC(CNS(=O)(=O)Cc3ccccc3)C2)cn1 (stereo not given) 7.8%
CCCNC(=O)C1(C)CCN1C(=O)Cc1ccc(-c2ccccc2)cc1 (stereo not given) -1.04%
CN=C1SC(C(=O)O)CC(=O)N1C (stereo not given) 0.415%
CN1CCN(C(=O)c2ccc(NC(=O)c3ccc(Br)o3)cc2)CC1 4.78%
CCCNC(=O)C1(C)CCCN(C(=O)c2cccc(OC(C)=O)c2C)C1 (stereo not given) 1.04%
O=C(NCC(O)c1ccc([N+](=O)[O-])cc1)C1CCCCC1 (stereo not given) -13.9%
CC(=O)Nc1nc2ccccc2n1Cc1ccc(C)cc1 -12.8%
O=S(=O)(c1ccc(Cl)cc1)c1nc(-c2ccco2)oc1N1CCCCC1 -10.9%
Cc1ccc(N(NC(=O)C(C)(C)O)C(=O)c2ccccc2)cc1C 38.2%
Cc1ccc(-c2csc(NC(=O)Cn3[nH]c(=O)c4ccccc4c3=O)n2)cc1 10.3%
COc1ccc(S(=O)(=O)NC(C)C)cc1C(=O)NC1CCCCC1 2.99%
COC(=O)N(C)C[C@@H]1OCc2cnnn2CCCC(=O)N([C@@H](C)CO)C[C@@H]1C 1.38%

Activity change, active:
CCCCn1c(-c2cccc(C)c2)nc2cc3[nH]c(=O)c(C(C)C)nc3cc21 -61%
CCc1ccc(-c2nn(-c3ccccc3)cc2CSC(=N)N)cc1 -102%
CCCCCCCCCCOC(=O)Cn1c(COc2ccc(C)cc2)[n+](C)c2ccccc21 -90.4%
O=C(Nc1cccc(F)c1)NC1CCCCCCC1 -92.1%
CN(C)CCNC(=O)c1ccc(-c2cn3c(-c4ccc(Oc5ccccc5)cc4)cnc3cn2)cc1 -66.3%
CCOC(=O)c1c(CN2CCOCC2)n(-c2ccccc2)c2ccc(O)cc12 -54.1%
CN1CCN(CCCNC(=O)c2ccc(/C=C3\Oc4ccccc4N(Cc4ccc(Cl)cc4)C3=O)cc2)CC1 -78%
Cc1nnc(SCC(=O)N2c3ccccc3C(C)(c3ccc(Cl)cc3)CC2(C)C)s1 (stereo not given) -71.6%
CCOC(=O)C(=Cc1ccccc1)C(=O)c1ccccc1 -98.2%
CC(=O)Nc1cccc(-c2csc(Nc3cccc(C)n3)n2)c1 -56.6%
O=C(Nc1cccnc1)c1cc(Cl)ccc1Cl -60.5%
COc1ccc(C2CC(c3cccs3)=NN2C(=O)CSc2nnc(N)s2)cc1OC (stereo not given) -61.5%
